A selection: hits, their analogues and other compounds. The true share with any hit is near 2.6%.
Cruzain inh Det: qHTS Assay for Promiscuous and Specific Inhibitors of Cruzain (with detergent); Cruzipain (Trypanosoma cruzi), P25779; purified cruzain, Z-FR-AMC fluorescence, 0.01% Triton; Potency, µM, inactives show max response, negative = inhibition, hits mostly inhibitors; 200,000 tested, 0.43% active; AID 1478, 2009;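 further: plate controls were neutral wells for no effect and buffer without enzyme for full effect; nearly all actives have a fitted effect of over 40% in size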
Target sequence (P25779 123-467 limits assumed): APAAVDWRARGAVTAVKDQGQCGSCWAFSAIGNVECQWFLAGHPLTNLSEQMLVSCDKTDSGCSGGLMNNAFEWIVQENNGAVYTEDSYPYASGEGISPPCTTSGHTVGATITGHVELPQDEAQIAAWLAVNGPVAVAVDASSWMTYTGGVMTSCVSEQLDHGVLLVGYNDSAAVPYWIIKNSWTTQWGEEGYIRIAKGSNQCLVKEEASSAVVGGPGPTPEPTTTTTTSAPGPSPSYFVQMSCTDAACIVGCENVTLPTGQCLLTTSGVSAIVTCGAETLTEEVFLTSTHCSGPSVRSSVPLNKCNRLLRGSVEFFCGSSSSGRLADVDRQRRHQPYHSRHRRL
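In this qHTS format, compounds are incubated with 1.5 nM cruzain for 15 min at room temperature before 2 uM Z-FR-AMC is added. Release of AMC is followed at 360/450 nm, and progress is taken as the 60 s fluorescence difference.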
Cruzain noTriton: qHTS Assay for Promiscuous and Specific Inhibitors of Cruzain (without detergent); Cruzipain (Trypanosoma cruzi), P25779; purified cruzain, Z-FR-AMC fluorescence, no detergent; Potency, µM, without a hit: max response, negative = inhibition, actives largely listed as inhibitors; 200,000 tested, 2.3% active; AID 1476, 2009;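 further: plate controls were enzyme without inhibitor for no effect and buffer without enzyme for full effect; nearly all actives have a fitted effect of over 40% in size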
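Detergent-free condition (0.00005% Triton X-100) in acetate buffer pH 5.5 with DTT. 1.5 nM enzyme and compound were pre-mixed 15 min, then 2 uM Z-FR-AMC substrate added; reaction progress from fluorescence change between first and third reads (60 s).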
* hit, by the source's call; ? = inconclusive. The call rests on the fitted dose curve; in most records, active means well fitted curve in the direction sought with a large enough effect; inconclusive means small, poorly fitted or top-dose-only effect, or another doubt; inactive means no such curve, though single readings can be large; an effect the other way counts as inactive or inconclusive. Potency means the concentration at half of the fitted maximal effect.

SMILES	Cruzain inh Det	Cruzain noTriton
O=C(Cn1c(=O)c2ccccc2n(CC(=O)Nc2ccc(F)cc2)c1=O)NCCc1ccccc1	1%	4%
O=C(N/N=C/c1c[nH]c2c1ccc1ccccc12)c1ccc([N+](=O)[O-])cc1	-4%	6.3µM*
O=C(Nc1nnc(CCS(=O)(=O)c2ccc3ccccc3c2)s1)c1cccs1	-1%	?
Cc1ccc(OCC(=O)Nc2ccc3nc(SCC(=O)N4CCOCC4)sc3c2)cc1	-2%	-5%
Cc1cc(/C=C2/SC(=S)N(c3ccc([N+](=O)[O-])cc3)C2=O)c(C)n1-c1cccnc1	-12%	16µM*
c1cc(CNc2ccc3c(c2)OCO3)ccn1	-6%	-12%
CCOc1ccccc1/C=N/NC(=O)Cc1csc(Nc2cccc(C(F)(F)F)c2)n1	-2%	10µM*
CCn1cnc2c(Nc3cccc(Cl)c3)nc(N[C@@H]3CCCC[C@@H]3N)nc21	-4%	9%
COc1ccccc1Nc1sc(C(=O)c2ccc3c(c2)OCO3)c(N)c1S(=O)(=O)c1ccccc1	-3%	7.9µM*
C/C(=N\NC(=O)C(=O)Nc1cccc(C(F)(F)F)c1)c1ccc(Cl)s1	0%	16µM*
CCCCC(C=O)NC(=O)C(CC(C)C)NC(=O)OCc1ccccc1 (configuration not stated)	0.002µM*	0.0025µM*
Nc1nc2sc3c(c2c(=O)s1)CCCC3	-11%	-1%
CCc1ccccc1NC(=O)C1CCN(c2nc3ccccc3[nH]2)CC1	2%	4%
COc1cccc(-c2csc(N3CCN(Cc4ccccc4)CC3)n2)c1	-10%	-24%
Cc1cccc(CN(CC(=O)N/N=C/c2ccco2)S(=O)(=O)c2ccc(Cl)cc2)c1	-3%	17%
COc1ccc(Cn2c(SCc3ccc(C(=O)NC4CCCCC4)cc3)nc3ccncc32)cc1	2%	-10%
O=C(CCC1CCCC1)Nc1nnc(-c2ccc3c(c2)OCO3)s1	0%	10µM*
Cn1c(=O)n(C)c2cc(NS(=O)(=O)c3ccc(F)cc3)c(NCc3ccccc3)cc21	-13%	26%
O=C(CSc1nnc(-c2ccc(F)cc2)o1)c1ccc2c(c1)OCCO2	2%	13µM*
Cc1[nH]c2ccccc2c1/C=N/Nc1ccc(F)cc1F	-1%	?
Cc1ccc(NC(=S)NC(=O)c2ccc(-c3ccc(Cl)cc3)o2)c(O)c1	0%	-26%
O=C(Nc1ccc(Cl)cc1)Nc1nnc(Cc2ccc([N+](=O)[O-])cc2)s1	-2%	7.9µM*
CCn1c(C)c(C)c2cc(C(=O)Nc3cccc(Cl)c3)ccc21	-6%	?
O=C(CCS(=O)(=O)c1cc(Br)cc2c1N(C(=O)C1CC1)CC2)N1CCN(c2cccc(Cl)c2)CC1	0%	10%
Cc1cc(NC(=O)c2ccc3c(c2)C(=O)N(C2CCCCC2)C3=O)no1	6%	6.3µM*
SMILES	Cruzain inh Det	Cruzain noTriton
CC(NC(=O)c1nn(C)c2c1CSc1ccccc1-2)c1ccccc1 (configuration not stated)	-3%	2%
CC(Nc1ccc(-c2nc(-c3ccccn3)no2)cc1[N+](=O)[O-])c1ccccc1 (configuration not stated)	-3%	21%
COc1ccccc1OC(C)C(=O)N1CCN(CCc2ccccn2)CC1 (configuration not stated)	-1%	-13%
CCNc1ncc2nc(-c3ccc(F)cc3)c(=O)n(CCC#N)c2n1	-4%	5%
CCOC(=O)c1c(C)oc2nc(C)nc(Nc3cc(C)cc(C)c3)c12	0%	-3%
CC(C)c1ccc(S(=O)(=O)N2CCC(N3CCN(Cc4ccccc4)C(=O)C3=O)CC2)cc1	3%	14%
Cc1ccc2nc(N3CCC(C(=O)N4CCN(c5cccc(Cl)c5)CC4)CC3)[nH]c2c1	-6%	3%
CCCCC[C@H](O)/C=C/[C@@H]1[C@@H](C/C=C\CCCC(=O)O)[C@@H](O)C[C@H]1O	0%	?
CCc1cc2c(cc3c(=O)n(CC(=O)NCCc4ccc(OC)cc4OC)nc(CC)n32)s1	1%	-10%
CCn1c(=O)c2sccc2n2c(CCCC(=O)N3CCN(c4ccccc4OC)CC3)nnc12	-1%	-1%
COc1ccc(O)c(/C=N/NC(=O)c2ccc(OCc3cccc(Br)c3)cc2)c1	-4%	7.9µM*
N#Cc1ccccc1S(=O)(=O)N1CCCC(c2nc3c(nnn3Cc3cccc(Cl)c3)c(=O)[nH]2)C1 (configuration not stated)	3%	?
O=c1c(-c2ccc(F)c(F)c2)nc2cncnc2n1Cc1ccccc1Cl	-7%	-20%
O=C(O)CNC(=O)c1ccc(CO)o1	4%	-1%
CC(=O)Nc1sc(C)c(C)c1C(=O)OCC(=O)Nc1cc(S(=O)(=O)N2CCCCC2)ccc1Cl	-5%	25µM*
CCc1ccc(OCCCSc2nc(-c3ccc(C(C)(C)C)cc3)nc3cc(=O)[nH]n23)cc1	-6%	6.3µM*
Cc1ccc(NC(=O)CC2S/C(=N/N=C/c3c[nH]c4ccccc34)NC2=O)cc1 (configuration not stated)	-15%	20µM*

Compound activity deposited in PubChem BioAssay by National Center for Advancing Translational Sciences (NCATS).
